For 40 molecules, inhibition results are on record in PubChem BioAssay.

Active and inactive are the calls of the source.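 How the source made its calls: active means compounds giving at least 50% inhibition in the cell-based MKP-3 phosphatase rescue imaging test; inactive means the rest.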

In this test the target is Dual specificity protein phosphatase 6 (Homo sapiens) (UniProt Q16828). Kind of test: Primary imaging screen for DUSP6 inhibitors that restore phospho-Erk in transfected HeLa cells, chemical complementation (AID 609).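 Further: phospho-Erk level distribution per well compared with pooled transfected vehicle control wells.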 Conditions: HeLa MKP-3 transfected, phospho-Erk imaging KS statistic; at 10 µM; stronger effect = higher value; cells stimulated with TPA for 15 min.
Dual specificity protein phosphatase 6 (Homo sapiens), sequence (Q16828 whole entry, looked up): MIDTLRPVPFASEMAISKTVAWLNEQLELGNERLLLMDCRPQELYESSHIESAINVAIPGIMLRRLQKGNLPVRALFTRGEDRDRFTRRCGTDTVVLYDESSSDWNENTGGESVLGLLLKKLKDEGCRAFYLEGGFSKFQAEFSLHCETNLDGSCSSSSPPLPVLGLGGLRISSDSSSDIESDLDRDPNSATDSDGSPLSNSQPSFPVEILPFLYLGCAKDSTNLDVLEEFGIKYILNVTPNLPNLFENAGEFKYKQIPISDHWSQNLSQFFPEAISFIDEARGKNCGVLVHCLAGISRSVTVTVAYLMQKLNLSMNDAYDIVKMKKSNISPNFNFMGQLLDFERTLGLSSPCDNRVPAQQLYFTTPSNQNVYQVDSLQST
What is called inhibition is the relative decrease from the control value, in per cent. Turning to `COCCCNc1nc(-c2ccncc2)nc2ccccc12`, the inhibition was 18.2% (inactive).
As to `CCOC(=O)c1cc2c(=O)n3ccccc3nc2n(Cc2ccccc2Cl)c1=N`, the inhibition is -1.75% (inactive).
Next, `COc1ccc(N/C=C(\C#N)c2nc3ccccc3n2C)c(OC)c1`: 1.75% (inactive); `Cc1c(C)c2cc(Cl)c(O)c(CN3CCN(C)CC3)c2oc1=O`: -10.5% (inactive); `Cc1cc(N2C(=O)C(=O)/C(=C(/O)c3ccccc3)C2c2cccc(Br)c2)no1` (stereo not given): 1.6e-07% (inactive).
Turning to `CC1=CC(c2ccccc2)n2nc(N3C(=O)C4CC=CCC4C3=O)nc2N1` (stereo not given), the inhibition was -5.26% (inactive).
For `O=c1[nH]c(-c2ccccn2)nc2ccccc12`, the inhibition was 1.48% (inactive).
With `COc1ccccc1N(Cc1cc2cccc(C)c2[nH]c1=O)C(=O)C(C)C` the figure was 43.8% (inactive).
Next, `COc1ccc(NCc2cc3ccccc3[nH]c2=O)cc1`: -12.3% (inactive).
With `CN1CCN(Cc2c(O)ccc3c(-c4ccccc4)cc(=O)oc23)CC1` the figure was 1.48% (inactive).
In the case of `COc1ccc(/C(O)=C2/C(=O)C(=O)N(CCN3CCOCC3)C2c2ccccn2)cc1OC` (stereo not given), the inhibition was 15.8% (inactive).
Next, `CC12CCC(C(=O)N(CCC#N)CCC#N)(CC1=O)C2(C)C` (stereo not given): -12.3% (inactive); `Cc1cccc(C)c1N1C(=O)C2ON(c3ccccc3)C(c3ccncc3)C2C1=O` (stereo not given): -1.75% (inactive); `CCCc1cc(=O)oc2c(CN3CCN(C)CC3)c(O)c(Cl)cc12`: 1.6e-07% (inactive).
With `COCCN(CCOC)C(=O)C12CCC(C)(C(=O)C1)C2(C)C` (stereo not given) the figure was 10.5% (inactive).
Next, `c1ccc(-c2nc(NCC3CCCO3)c3ccccc3n2)nc1` (stereo not given): -1.75% (inactive); `COC(=O)C1=C(C)N=C2SC(C)C(=O)N2C1c1cccs1` (stereo not given): 22.8% (inactive); `COC(=O)C1=C(C)N=C2SC(C)C(=O)N2C1/C=C/c1ccccc1OC` (stereo not given): -1.75% (inactive).
In the case of `CCOc1ccc(/C(O)=C2/C(=O)C(=O)N(c3nc(C)c(C)s3)C2c2ccco2)cc1` (stereo not given), the inhibition is -10.5% (inactive).
With `CCN(CC)CCCN1C(=O)C(=O)/C(=C(/O)c2ccc(Cl)cc2)C1c1ccccn1` (stereo not given) the figure was -15.8% (inactive); with `CCc1cc(=O)oc2c(CN3CCCC3)c(O)c(Cl)cc12`, 21% (inactive).
Next, `COc1cccc(-c2nc(NC(C)C)c3ccccc3n2)c1O`: 1.6e-07% (inactive).
Next, `CCOc1ccc(C2C(C(=O)c3ccc(C)o3)=C(O)C(=O)N2CCN2CCOCC2)cc1OC` (stereo not given): -12.3% (inactive).
`Oc1ccccc1-c1nc(NCc2ccco2)c2ccccc2n1`: the inhibition was -7.01% (inactive).
Next, `COc1ccccc1-c1cc(-c2cc(Cl)ccc2O)n[nH]1`: 7.01% (inactive); `N#Cc1nc(-c2ccccc2Cl)oc1N1CCCCC1`: 20.2% (inactive); `CC(C)Cn1nc(NC(=O)C(C)(C)C)c2cc3ccccc3nc21`: -5.26% (inactive).
With `CCO/C(C)=N/n1c2nc3ccccc3nc2c2c(=O)n(CC(C)C)c(C)nc21` the figure was 14% (inactive); with `O=C(NCCCn1ccnc1)C(Cc1ccccc1)N1C(=O)c2ccccc2C1=O` (stereo not given), 1.6e-07% (inactive); with `O=C(O)CCCCCN1C(=O)CCC1=O`, 5.26% (inactive).
With `CCCSc1nc(C)c(CC(=O)O)c(=O)[nH]1` the figure was 1.75% (inactive); with `COc1cccc(-c2nc(NCCN3CCOCC3)c3ccccc3n2)c1O`, 21% (inactive).
Take `CC1CCCCN1C(=O)C12CCC(C)(/C(=N/O)C1)C2(C)C` (stereo not given): the inhibition is 5.26% (inactive).
With `Oc1ccccc1-c1nc(NCCN2CCOCC2)c2ccccc2n1` the figure was 1.6e-07% (inactive).
Regarding `CCC1CCCCN1c1nc(-c2cccc(OC)c2O)nc2ccccc12` (stereo not given), the inhibition is -8.76% (inactive).
With `COc1ccc(C2C=C(c3ccc(Cl)cc3)Nc3nc(NC(C)=O)nn32)cc1` (stereo not given) the figure was -8.76% (inactive); with `Oc1ccc(Br)cc1-c1cc(-c2ccccc2F)[nH]n1`, -5.26% (inactive); with `C=CCNc1nc(-c2cccc(OC)c2O)nc2ccccc12`, 7.01% (inactive).
`COc1cccc(/C(O)=C2/C(=O)C(=O)N(CCN(C)C)C2c2ccc(Br)cc2)c1` (stereo not given): the inhibition was -12.3% (inactive).
Next, `CC1(C)CC(=O)C2=C(C1)Oc1nc3ccccc3cc1C2C(C#N)C#N` (stereo not given): -12.3% (inactive).
